This note sets out measurements from paper PMC7819943, “Rice protein-binding microarrays: a tool to detect cis-acting elements near promoter regions in rice”.

Over roughly 39,000 sequences, “fluorescence intensity (a.u.)” has its median near 4,300; the highest 2% begin near 39,000. For the sample, the highest values were picked, then their nearest neighbours and some sequences at random.

In the assay the target is T1, OsSMF1 (Oryza sativa, UniProt Q6ZLB0 1-436).
T1 sequence: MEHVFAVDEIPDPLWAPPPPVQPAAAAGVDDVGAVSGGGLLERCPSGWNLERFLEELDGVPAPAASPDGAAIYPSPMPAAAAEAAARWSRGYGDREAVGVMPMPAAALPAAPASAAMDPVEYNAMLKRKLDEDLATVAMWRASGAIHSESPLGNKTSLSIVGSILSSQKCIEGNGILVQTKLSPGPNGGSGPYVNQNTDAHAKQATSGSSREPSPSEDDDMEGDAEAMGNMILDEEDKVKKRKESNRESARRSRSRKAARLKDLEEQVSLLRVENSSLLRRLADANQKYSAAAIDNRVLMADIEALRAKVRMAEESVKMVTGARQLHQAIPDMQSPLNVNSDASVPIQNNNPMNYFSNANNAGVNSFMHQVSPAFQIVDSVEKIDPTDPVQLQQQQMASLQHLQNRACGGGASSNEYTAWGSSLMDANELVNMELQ
Description: protein-binding microarray (RPBM); PBS, 2% BSA, 51.3 ng/ul salmon testes DNA, 50 uM zinc acetate, 200 nM TF, 25 C, 1 h; high values mean tight binding. The settings on record: protein: recombinant; tags: N-terminal polyhistidine and DsRed monomer fusion (pET32a); chain copies: 2; label: CyDye5-dUTP incorporated in the synthesized complementary strand; 3' TTTTT single-stranded linker to array surface; dsDNA, one strand shown. Summed up:
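Binding signal is reported as fluorescence intensity per feature (arbitrary units) from an Axon 4000B scanner. Incubation used 200 nM of each Ni–NTA-purified, N-terminally polyhistidine- and DsRed-fused transcription factor from E. coli BL21-CodonPlus on a double-stranded custom Agilent array for 1 h at 25 °C, with 50 µM zinc acetate in the buffer, followed by washing.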
For “CTCTCGAAGCTGCCCTAGCCTCTCCGCTGCTCCGATCCACCGGAGTCACCTAGTGCAG”, the binding signal was 24500 fluorescence intensity (a.u.).

On to “GATTTTATTCGACGTGTCAGCTGACTCAGATGGTCGGTAGCGGAGTCACCTAGTGCAG”, for which the binding signal is 39100 fluorescence intensity (a.u.). The result for “TTAAAACTCAATTAATCACACGTTATTACCACCTCGTTTTCGGAGTCACCTAGTGCAG” reads 3210 fluorescence intensity (a.u.); that for “TTCTTATTGTCTTAGCTACAAACGATCCATACAAACATTGCGGAGTCACCTAGTGCAG”, 4240 fluorescence intensity (a.u.). As for “TGCACTATTCTATATTATATTATGCAAGTTTATTTTACGACGGAGTCACCTAGTGCAG”, the figure is 3260 fluorescence intensity (a.u.); as for “ATCCACGTGGCAATGTATTAATCCAGTCAGCAACATCTCACGGAGTCACCTAGTGCAG”, 12400 fluorescence intensity (a.u.). The result for “CGCATCCCGGCCCATCCGCCTCGTCAGCGGCGGCGCACCACGGAGTCACCTAGTGCAG” reads 10800 fluorescence intensity (a.u.); that for “ACCTCTGGTAGCAGCAGCAGCTCGCACGCAGCTCATCGTGCGGAGTCACCTAGTGCAG”, 40700 fluorescence intensity (a.u.).

With “GTTTCTTATTTTATGAATGGTATGAGTAAGAATATGTTTGCGGAGTCACCTAGTGCAG”, the binding signal is 3690 fluorescence intensity (a.u.).

As to “GCGAAGAACGCTTGCACTTGTGTGCAGCGACGCGCGAATTCGGAGTCACCTAGTGCAG”, the binding signal is 4440 fluorescence intensity (a.u.). As for “AAAATGTGAATCTTTTGTATAGCCAGCTTCTTCTAAAACACGGAGTCACCTAGTGCAG”, the figure is 24900 fluorescence intensity (a.u.). The result for “CCGTCGCCGCCAAGCATCGAGCCGCCGGCCACAGCAGCCGCGGAGTCACCTAGTGCAG” reads 42100 fluorescence intensity (a.u.); that for “GCATATGGGGCATATATACGTACATGACTGAATCATCGTTCGGAGTCACCTAGTGCAG”, 3250 fluorescence intensity (a.u.); that for “ATCTTTAGTCCCGGATTGGTAGTTCCGGTTTGAAAACCGGCGGAGTCACCTAGTGCAG”, 3760 fluorescence intensity (a.u.). In the case of “TGCATCACACGTACACATCTATCCATCGATCCAGTCCGCCCGGAGTCACCTAGTGCAG”, the binding signal was 4610 fluorescence intensity (a.u.). Take “AATGTAAGTCATTCTAGCATTTCTCATTAACATCAATATGCGGAGTCACCTAGTGCAG”: the binding signal is 3240 fluorescence intensity (a.u.). The result for “CACGCCAACGCCCAAGCCCACCAACCCAAGTTGAGTCGTGCGGAGTCACCTAGTGCAG” reads 3360 fluorescence intensity (a.u.); that for “AGATCTGCACAACCATAACGGCTAAAGAGGAGATACCAAACGGAGTCACCTAGTGCAG”, 65500 fluorescence intensity (a.u.); that for “CTGTGAGTTCGTTGTCTGAGTGAGAGCTGGACGTGCTGCACGGAGTCACCTAGTGCAG”, 33000 fluorescence intensity (a.u.). As for “ACCTACTAATAACTAGTTAATTGTCTATTGTGCCCCTAGTCGGAGTCACCTAGTGCAG”, the figure is 13700 fluorescence intensity (a.u.); as for “CTAATGGGACTGCTGCTACCCTATCTTTAGTCCGGGACTACGGAGTCACCTAGTGCAG”, 3270 fluorescence intensity (a.u.).

Regarding “GATTGATGAGGCCGCAAAGCCTGGCTGCCTGCCTGCTTCTCGGAGTCACCTAGTGCAG”, the binding signal is 54300 fluorescence intensity (a.u.).

“AATCTATGCATATATATATATATATATATGTCTAGATTCACGGAGTCACCTAGTGCAG”: the binding signal is 3240 fluorescence intensity (a.u.). Turning to “CGTCGTCGCCGCCGCCGCCCTCTGCGTCGACGCTGCGGCACGGAGTCACCTAGTGCAG”, the binding signal is 3220 fluorescence intensity (a.u.). Turning to “CTTCATACTGCAGTATCTGAAAAGATGTCATTGTAAAGTTCGGAGTCACCTAGTGCAG”, the binding signal was 3140 fluorescence intensity (a.u.).

As for “ACACATTCCATATCCTTGGACTAATTCACGAGACGAATCTCGGAGTCACCTAGTGCAG”, the binding signal is 40900 fluorescence intensity (a.u.). As for “TTGGATGACACAACAACATGTAAGGTTAGAAACGATATGTCGGAGTCACCTAGTGCAG”, the figure is 3990 fluorescence intensity (a.u.); as for “TAAAGTAGTTTTACACGTAAATCAGATGCTGACGTCAGCGCGGAGTCACCTAGTGCAG”, 48600 fluorescence intensity (a.u.); as for “AAAGTAGTTTTACACGTAAATCGGGCGCTGACGTTATCAGCGGAGTCACCTAGTGCAG”, 5310 fluorescence intensity (a.u.). On to “AAAGTAGTTTCTGCACGTAAATCGGACGCTGACGTCAGCGCGGAGTCACCTAGTGCAG”, for which the binding signal is 36600 fluorescence intensity (a.u.). As for “AAACACACTGACACGCATTCGGCCCGTTCCCTCGATGCGTCGGAGTCACCTAGTGCAG”, the figure is 5340 fluorescence intensity (a.u.); as for “ATGAACTCATGCAACATTACTGGCTGATGCATCAACTTTACGGAGTCACCTAGTGCAG”, 3270 fluorescence intensity (a.u.).

As for “ATGATGCTGGATTGCTGGATACTGCATCAACATCATTAAGCGGAGTCACCTAGTGCAG”, the binding signal was 44500 fluorescence intensity (a.u.). As for “AACATCATATATTGATGATTATTTGCTGCATAAGGAGATGCGGAGTCACCTAGTGCAG”, the figure is 4070 fluorescence intensity (a.u.). As for “AACTTTTAATGATGTTCAACATGGGAAAATATGTGGTGGACGGAGTCACCTAGTGCAG”, the figure is 8320 fluorescence intensity (a.u.). Turning to “AATATTGTGTGTTGTTGTGTTGTCATCTGATATATTTTAGCGGAGTCACCTAGTGCAG”, the binding signal is 6470 fluorescence intensity (a.u.). As for “ACCTAAACGAGCCAACACGCACGCTCATCGCATCTTTGCGCGGAGTCACCTAGTGCAG”, the figure is 3810 fluorescence intensity (a.u.). Regarding “AAGGTAGGTTGTAGAACTGATGATCTGTCAATGGTGAAATCGGAGTCACCTAGTGCAG”, the binding signal is 4940 fluorescence intensity (a.u.).

On to “ACACATGGAACTTGTGCCATATATCTGTAGGTGTGAAAATCGGAGTCACCTAGTGCAG”, for which the binding signal was 41300 fluorescence intensity (a.u.).

Take “TTCTACAACTTGGACCATAAAACGTGTAGTTTTGTGAAATCGGAGTCACCTAGTGCAG”: the binding signal is 3570 fluorescence intensity (a.u.). With “CGATGGCTGCCACTGCCAACGTCAAGCTCCTCTCCGACGGCGGAGTCACCTAGTGCAG”, the binding signal was 3850 fluorescence intensity (a.u.).

As to “TCATCTCATCTCTCCACGTCACCCGACTCCGACTCCGTGGCGGAGTCACCTAGTGCAG”, the binding signal was 16900 fluorescence intensity (a.u.). The result for “TGCGGACTACGTCAAGCTGACGTCATCTCCGACCCGACCTCGGAGTCACCTAGTGCAG” reads 54000 fluorescence intensity (a.u.).
